Nrf2 activator – qHTS of Nrf2 Activators; AREc32 ARE-luciferase reporter (MCF7-derived line), luminescence, 24 h; Potency, µM (series often up to 46.1 µM), usual class: activators; hit rate 0.31% among 410,000; AID 624171, 2012; further: nearly all actives have a fitted effect of over 65% in size
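AREc32_Fluc, 1000 cells/well, OPTI-MEM + 5% FBS, o/n 37 deg C 5% CO2; 23 nL cpd by pin tool, 24 hr; Steady-Glo 30 min RT, luminescence.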
miR-21 reporter – qHTS Assay for Modulators of miRNAs and/orActivators of miR-21. Potency, µM (series often up to 38.3 µM), actives largely listed as activators. 340,000 tested, under 10 active. AID 2288, 2010. HeLa miR-21 FLuc reporter, luciferase, 48 h;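 further: miR-21 action dims this reporter so a rising signal means less miR-21 action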
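Compounds were titrated across several concentrations (up to approximately 40 uM) and incubated 48 hours with HeLa miR-21-FLuc reporter cells (miR-21 target sequence downstream of FLuc, endogenous miR-21). Readout was firefly luciferase luminescence after lytic detection reagent.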
ClpP mod – qHTS Assay for Activators of ClpP | ATP-dependent Clp protease proteolytic subunit (Bacillus subtilis (strain 168)), P80244 | purified B. subtilis ClpP, FRET peptide cleavage, 20 min | Potency, µM (titrated, usually from 57.5 µM) | hit rate 1.9% among 340,000; active means well fitted falling curve with a large enough effect; inconclusive means small, poorly fitted or top-dose-only effect; inactive means no such curve, though single readings can be large or run the other way; further: the source files actives as falling curves though it sought activators and does not explain the sign; nearly all actives have a fitted effect of over 65% in size
Target sequence (P80244 whole entry, looked up): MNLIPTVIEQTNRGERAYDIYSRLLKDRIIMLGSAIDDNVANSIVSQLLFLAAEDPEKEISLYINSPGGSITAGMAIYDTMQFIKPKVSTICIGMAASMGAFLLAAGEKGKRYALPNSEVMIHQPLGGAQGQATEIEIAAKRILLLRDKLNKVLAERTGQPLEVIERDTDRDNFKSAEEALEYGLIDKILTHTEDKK
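Purified B. subtilis ClpP, 10 microg/mL final in Tris/HCl pH8 with KCl, BSA, glycerol and Tween-20, cleaved an Abz/nitrotyrosine-quenched decapeptide. Fluorescence (ex 320, em 430) was read at 0 and 20 min at room temperature. Delta was normalized to 5.8 microM ADEP and DMSO/no-enzyme controls.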
Nrf2 inh – Nrf2 qHTS screen for inhibitors; A549 ARE-Fluc reporter, luciferase luminescence, 18-24 h; hit rate 2.1% among 360,000; Potency, µM (highest dose often 46 µM), actives largely listed as inhibitors; further: nearly all actives have a fitted effect of over 60% in size
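A549 ARE_Fluc cells (5000/well, 5% FBS OPTI-MEM) pre-incubated 2 h, then treated with compounds 18-24 h at 37C/5% CO2 in concentration-response. CellTiter-Fluor viability read first; BugLite luciferase luminescence after 15 min at room temperature gives Nrf2 activity.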
IL-2 act – qHTS of IL-2 Activators; IL-2 activation reporter assay, cell-based qHTS; stimulated with anti-CD3/CD4/CD28 beads; in transgenic mouse T cells; activation, % (series mostly up to about 46 µM); hit rate 0.065% among 360,000; AID 652025, 2013; in the data active means activation above about 50%; inconclusive means mostly about 30% to 49%
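Quantitative HTS in unstimulated transgenic mouse T cells, with memory T cells as non-tolerant control and PMA/ionomycin as tolerance-bypass control. Compound pretreatment lasted 60 minutes before 18 h bead stimulation; EGFP/DsRed fluorescence read.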
A549 tox – Nrf2 qHTS screen for inhibitors: counterscreen for cytotoxicity. A549 ARE-Fluc cells, CellTiter-Fluor viability, 18-24 h. Potency, µM (series often up to 46 µM), hits mostly inhibitors. hit rate 0.16% among 390,000. AID 504648, 2011
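A549 ARE-Fluc cells in 5% FBS OPTI-MEM, 5000 cells/well, rested 2 h then exposed to compounds in concentration-response for 18-24 h at 37 °C. Viability by CellTiter-Fluor fluorescence (Ex 405/Em 525) after 30 min; luciferase luminescence (BugLite, 15 min, RT) read afterwards.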
Numbers stand for hits; . = inactive; ? = inconclusive; / = not tested or not shown; [ ] = another dose, or the depositor's remark. Only some compounds are listed: those with a hit (about 3.7% of all), similar ones and a draw of the others. Unless noted, the call rests on the fitted dose curve; in most records, active means well fitted curve in the direction sought with a large enough effect; inconclusive means small, poorly fitted or top-dose-only effect, or another doubt; inactive means no such curve, though single readings can be large; an effect the other way counts as inactive or inconclusive.

SMILES	Nrf2 activator	miR-21 reporter	ClpP mod	Nrf2 inh	IL-2 act	A549 tox
COc1ccc(/C=N/Nc2nc(C)cc(-c3ccccc3)n2)cc1OC	.	.	/	23µM	.	.
COc1cccc(CNC(=O)C2CCCN(S(=O)(=O)N(C)c3ccc(F)cc3)C2)c1OC (stereo not drawn)	.	?	.	26µM	/	.
Cc1ccc2c(c1)-c1c(c(C(=O)NCCc3ccccc3)nn1C)CS2	.	.	.	/	/	.
COc1cc(/C=C/C(=O)c2ccc(NS(=O)(=O)c3ccc(C)cc3)cc2)cc(OC)c1O	?	?	.	23µM	.	?
O=C(NCCc1ccc(Cl)cc1)c1ccc(CS(=O)(=O)Cc2ccccc2F)o1	.	.	.	/	/	.
COc1ccc(/C=C/C(=O)c2c(O)cc(C)oc2=O)c(OC)c1	.	.	.	?	172	.
CN1CCN(C(=O)c2cnn(-c3cccc(Cl)c3)c2C2CCN(C(=O)OC(C)(C)C)CC2)CC1	.	.	.	?	/	.
COCCCn1c(N)c(-c2nc3ccccc3n2C)c2nc3ccccc3nc21	.	.	.	21µM	.	.
CCOC(=O)c1c(Nc2cccc(C)c2)nnc(-c2ccccc2)c1-c1ccccc1	.	?	.	18µM	/	.
CCOC(=O)C1=C(C)N=c2s/c(=C/c3cccc([N+](=O)[O-])c3O)c(=O)n2C1c1ccc(OC)cc1OC (stereo not drawn)	.[9.22 µM]	.	/	?	.	16µM
COCC(=O)OCC(=O)N1N=C(c2ccc(Cl)cc2)CC1c1ccco1 (stereo not drawn)	.	.	.	.	.	.
O=C(/C=C/c1ccccc1Cl)Nc1cccc(S(=O)(=O)NC2=NCCCCC2)c1	.	.	.	9.2µM	.	?
COC(=O)C(C)N(C(=O)c1cccc2ccccc12)c1c(C)cccc1C (stereo not drawn)	.	.	.	18µM	.	.
COc1ccc(-c2nc3c(C#N)c[nH]n3c2NC2CCCC2)cc1	.	.	.	.	/	.
O=C(Nc1ccc(O)c2ncccc12)c1ccccc1F	/	/	/	?	/	.
COc1ccc(CNC(=O)CC(C)n2nc(C)cc2C)cc1 (stereo not drawn)	.	.	.	.	/	.
Cc1noc(/C=C/c2ccccc2F)c1S(=O)(=O)N1CCC(C(=O)Nc2ccc(C#N)cc2)CC1	.	.	?	/	/	.
COCCn1c(N)c(S(=O)(=O)c2cccs2)c2nc3ccccc3nc21	.	.	.	.	.	.
Cc1cccc(C(=O)N[C@H](C(=O)Nc2ccc(S(=O)(=O)NC3=NCCCCC3)cc2)C(C)C)c1	.	.	35µM	.	.	.
COc1ccc(S(=O)(=O)N2CCN(c3ccc(F)cc3)CC2)cc1OC	.	.	.	.	.	.
Cc1ccc(-c2noc(-c3cccs3)n2)cc1	11µM	.	.	?	.	.
COCCCNC(=O)c1c(N)n(/N=C/c2cccs2)c2nc3ccccc3nc12	.	.	32µM	.	.	.
COCCCNC(=O)c1c(N)n(-c2ccccc2)c2nc3ccccc3nc12	.	.	.	?	.	.
COc1ccc(CCNC(=O)c2cc(=O)[nH]c3ccc(S(=O)(=O)N4CCCCC4C)cc23)cc1OC (stereo not drawn)	.	?	.	/	/	.
CCOC(=O)c1ccc(NC(=O)c2c(N3CCCC3=O)c3cc(OC)ccc3n2C)cc1	.	.	.	.	/	.
SMILES	Nrf2 activator	miR-21 reporter	ClpP mod	Nrf2 inh	IL-2 act	A549 tox
COc1cc(N(C)C)ccc1/C=C1\C=Cc2ccccc21	/	/	.	/	/	/
CC1CCCN(C(=O)N2c3ccccc3Sc3ccccc32)C1 (stereo not drawn)	.	.	.	16µM	.	?
COc1ccc2oc(C(=O)OCC(=O)Nc3ccc(N4CCOCC4)cc3)c(C)c2c1	.	/	32µM	.	.	.
COc1cc2c(cc1OC)/C(=C/C(=O)c1cccc([N+](=O)[O-])c1)NCC2	.	.	/	13µM	.	?
O=C(NCc1ccc(F)cc1Cl)c1ccc(CSCc2ccccc2Cl)o1	.	.	.	/	/	.
O=C(CSC1=Nc2ccccc2C2=NC(CC(=O)NC3CCCCC3)C(=O)N12)Nc1ccc(F)cc1 (stereo not drawn)	.	.	14µM	/	/	.
COc1ccc(Cn2c(SCc3ccc(C(=O)NCc4cccs4)cc3)nc3cccnc32)cc1	.	.	28µM	.	/	.
COc1ccc(NC(=O)CC2C(=O)N(Cc3ccccc3)C(=S)N2CCN2CCOCC2)cc1 (stereo not drawn)	.	.	8.9µM	.	.	.
O=C(CN1C(=O)COc2ccc(S(=O)(=O)N3CCCCCC3)cc21)Nc1cccc(Cl)c1	.	.	.	?	/	18µM
O=C(/C=C/c1ccc(Cl)cc1Cl)Nc1cccc(S(=O)(=O)NC2=NCCC2)c1	.	.	.	?	.	.
Cc1ccc(-n2c(SCc3ccccc3C)nc3[nH]ncc3c2=O)cc1C	.	.	.	/	/	?
Cc1cc2nc(-c3cccc(Br)c3)c(Cc3ccccc3)n2c(C)c1Br	11.2µM	/	.	/	.	/
CC(C)(C)c1nnc(NC(=O)NS(=O)(=O)c2ccccc2)s1	.	.	20µM	.	.	.
O=C(c1cccc([N+](=O)[O-])c1)N1CCN(CCc2ccncc2)CC1	.	.	.	.	/	.
Cc1cccc(-c2nc(C)c(CCNC(=O)C(=O)Nc3cccc(Cl)c3C)s2)c1	.	.	.	/	/	.
COc1ccc(C(NC(C)=O)c2cc(Cl)c3cccnc3c2O)cc1OC (stereo not drawn)	.	.	.	?	.	.
N#CC(c1ccccc1)c1ccc2c(C(F)(F)F)cc(C(F)(F)F)nc2n1 (stereo not drawn)	?	?	.	26µM	.	?
CCC1CCCCN1S(=O)(=O)c1cc2c3c(c1)CC(=O)N3CCC2 (stereo not drawn)	.	.	.	/	/	.
Cc1ccc(CNC(=O)c2ccc3c(c2)CCN3S(=O)(=O)c2ccc(Br)cc2)cc1	.	.	.	.	/	.
NS(=O)(=O)c1ccc(CCNC(=O)Cn2c(=O)c3cccn3c3ccc(F)cc32)cc1	.	.	?	.	/	.
Cc1ccc(-c2nnc(-c3ccc4ccccc4c3)o2)cc1	.	/	14µM	?	.	.
COc1ccc(-c2cc(C(=O)Nc3cc(C(F)(F)F)ccc3Cl)no2)cc1	.	.	.	.	/	.
Cc1ccc(Cn2c(SCc3ccc(C(=O)N4CCCCC4)cc3)nc3ccncc32)cc1	.	.	.	?	/	.
Cc1ccc(-c2nc(NC(=O)c3nn(C)cc3[N+](=O)[O-])sc2C)cc1C	?	.	.	26µM	.	.
CCOC(=O)c1cc2c(=O)n3ccccc3nc2n(CCCOC)c1=NC(=O)c1cccnc1	/	.	/	/	/	/
